From PubChem
Sampled rows, rich in hits. Any-hit rate of the full collection: about 2.6%.
Cruzain Triton: qHTS Assay for Promiscuous and Specific Inhibitors of Cruzain (with detergent); Cruzipain (Trypanosoma cruzi), P25779; purified cruzain, Z-FR-AMC fluorescence, 0.01% Triton; Potency, µM, for inactives: max response, negative = inhibition, usual class: inhibitors; 200,000 compounds, 0.43% hits; AID 1478, 2009;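 further: plate controls were neutral wells for no effect and buffer without enzyme for full effect; nearly all actives have a fitted effect of over 40% in size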
Target sequence (P25779 123-467 limits assumed): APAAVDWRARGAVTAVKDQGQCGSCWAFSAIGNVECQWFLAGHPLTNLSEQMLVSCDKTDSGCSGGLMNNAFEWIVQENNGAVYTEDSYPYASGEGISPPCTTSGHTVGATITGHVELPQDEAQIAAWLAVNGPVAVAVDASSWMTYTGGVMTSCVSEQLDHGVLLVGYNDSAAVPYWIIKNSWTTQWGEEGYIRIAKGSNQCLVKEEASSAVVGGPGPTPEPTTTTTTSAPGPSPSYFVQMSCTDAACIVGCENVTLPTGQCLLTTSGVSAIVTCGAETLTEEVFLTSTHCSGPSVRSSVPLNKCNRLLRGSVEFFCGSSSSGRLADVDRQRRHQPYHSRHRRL
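Compounds were screened in titration against cruzain (1.5 nM) with 0.01% Triton X-100 to counter colloidal aggregation. Activity was the AMC fluorescence increase over 60 s after adding 2 uM Z-FR-AMC at pH 5.5.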
Cruzain noTriton: qHTS Assay for Promiscuous and Specific Inhibitors of Cruzain (without detergent) | Cruzipain (Trypanosoma cruzi), P25779 | purified cruzain, Z-FR-AMC fluorescence, no detergent | Potency, µM, for the others: max response, negative = inhibition, usual class: inhibitors | 200,000 compounds, 2.3% hits | AID 1476, 2009;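 further: plate controls were enzyme without inhibitor for no effect and buffer without enzyme for full effect; nearly all actives have a fitted effect of over 40% in size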
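Purified cruzain at 1.5 nM, pre-incubated 15 min with compound at room temperature in 100 mM sodium acetate pH 5.5, 5 mM DTT, 0.00005% Triton X-100. Reaction started with 2 uM Z-FR-AMC; AMC fluorescence increase over 60 s gives rate.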
The depositor's hits bear a star; ? = inconclusive. The call rests on the fitted dose curve; in most records, active means well fitted curve in the direction sought with a large enough effect; inconclusive means small, poorly fitted or top-dose-only effect, or another doubt; inactive means no such curve, though single readings can be large; an effect the other way counts as inactive or inconclusive. Potency means the concentration at half of the fitted maximal effect.

SMILES | Cruzain Triton | Cruzain noTriton
O=[N+]([O-])c1ccc(OC/C=C2\Oc3ccc([N+](=O)[O-])cc3C2N2CCOCC2)cc1 (stereo not drawn) | -9% | -2%
N#Cc1c(NCCN)nc(-c2ccco2)c2c1CCCC2 | -7% | 25µM*
COc1cccc(CNS(=O)(=O)c2ccc3c(c2)C(C(C)C)C(=O)N3)c1 (stereo not drawn) | -4% | -1%
O=C1OCCN1C(=O)[C@H]1[C@H](c2ccccc2)C(c2cccc(Cl)c2)=NN1c1ccccc1 | -9% | ?
CCCCc1nc(NCc2ccccc2)c(C#N)c2c1COC(C)(C)C2 | 3% | 25µM*
CSc1cc(-c2ccc(Cl)cc2)n(Cc2ccccc2)c(=O)c1C#N | 1% | 25µM*
CCc1ccccc1NC(=O)c1ccc2c(c1)N(Cc1cc(C)ccc1C)C(=O)c1ccccc1S2(=O)=O | 0% | 16µM*
Cc1cc(C)cc(OCc2ccc(C(=O)O)o2)c1 | 13% | -3%
COc1ccc(-c2n[nH]c3c2C(c2ccc(O)cc2)N(c2ccc(Br)cc2)C3=O)cc1 (stereo not drawn) | -1% | ?
Cc1cc(C(=O)CSc2nn3c(=O)c(C(C)(C)C)nnc3s2)c(C)n1-c1ccc(F)cc1 | 2% | 13µM*
C=C[C@@H](C1=CC(=O)C(OC)=C(OC)C1=O)c1ccccc1 | -3% | 16%
O=C(c1ccc(Br)o1)N1CCN(Cc2ccc3c(c2)OCO3)CC1 | 5% | 12%
COc1ccc(-c2[nH]c(-c3ccc(O)cc3)nc2-c2ccccc2)cc1 | -12% | 0%
O=C(Oc1ccc(/C=N/NC(=O)c2ccccc2O)cc1)c1ccccc1 | -10% | -18%
N=c1c(S(=O)(=O)c2ccccc2)cc2c(=O)n3ccccc3nc2n1CC1CCCO1 (stereo not drawn) | 32µM* | ?
O=C(Cc1c[nH]c2ccccc12)Nc1nc2ccccc2[nH]1 | -26% | 25µM*
O=C(Oc1ccc2c(-c3ccccc3)cc(=O)oc2c1)c1cccs1 | -6% | 6.3µM*
Cc1c(C(=O)NC(Cc2ccccc2)c2nc3ccccc3[nH]2)cccc1[N+](=O)[O-] (stereo not drawn) | ? | -25%
O=C(Nc1cc(Cl)cc(Cl)c1)c1ccc(F)c(S(=O)(=O)N2CCN(c3ccccc3F)CC2)c1 | 1% | -3%
CC(=O)c1ccc(Sc2nnnn2-c2ccccc2)c([N+](=O)[O-])c1 | 0% | 1%
Cc1cc(C)n(C(C)CC(=O)Nc2ccc(C)c(N(C)C)c2)n1 (stereo not drawn) | -1% | 8%
O=C=Nc1ccc(Cc2ccc(N=C=O)cc2)cc1 (tested in a mixture with another compound) | 0% | 3%
O=C(NCc1ccco1)c1ccc2c(c1)N(Cc1cccc(Cl)c1)C(=O)c1ccccc1S2(=O)=O | -4% | ?
COc1ccccc1C(=O)NCC(=O)OCC(=O)c1ccc2c(c1)-c1ccccc1C2 | ? | 10µM*
O=C=Nc1ccc(Cc2ccc(N=C=O)cc2)cc1 | -19% | 16µM*
SMILES | Cruzain Triton | Cruzain noTriton
CCOc1ccc(CC(=O)NCCS(=O)(=O)N2CCN(c3ccc(OC)cc3)CC2)cc1 | -1% | 6%
CCSc1nnc(NC(=O)c2csc3c2CCCC3)s1 | 3% | ?
O=C(/C=C/c1ccc2c(c1)OCO2)Nc1nc2ccccc2s1 | -1% | -11%
O=C(CSc1ncnc2sc3c(c12)CCCC3)N1CCC(c2noc3ccc(F)cc23)CC1 | 3% | 16µM*
COc1ccc(OC)c(C(=O)COC(=O)CNC(=O)c2ccccc2)c1 | 14µM* | 13µM*
COc1cc(NC(=O)Cn2c(C)cc(C)c(C#N)c2=O)cc(OC)c1 | -3% | -1%
CCCN1CCN(CCNC(=O)Nc2cc(Cl)c(OC)cc2OC)CC1 | 1% | 1%
Cc1cccc(NC(=O)c2oc3ccccc3c2NC(=O)c2cc(=O)c3ccccc3o2)c1 | -2% | 6%
Cc1ccc(-c2ccc(C(=O)Nc3ccccc3)o2)c2ccccc12 | -19% | ?
Cc1ccc(S(=O)(=O)c2cn(CC(=O)Nc3ccccc3)c3cc4c(cc3c2=O)OCO4)cc1 | -2% | 1µM*
COc1ccc(-c2nc(-c3ccc(Br)o3)no2)cc1 | 6% | -21%
COc1ccc(C(=O)CCC(=O)Nc2ccccc2C)cc1 | 0% | -7%
O=C(NC(=S)NCc1ccc(-c2nc3ccccc3s2)cc1)c1ccco1 | -3% | ?
COc1ccc(CCNC(=O)c2cc(-c3ccc(C)cc3)nc3n[nH]c(-c4ccc(F)cc4)c23)cc1OC | 0% | 1%
COc1ccc(-n2c(C)nc3cc(C(=O)NC4CCCC4)ccc32)cc1 | 0% | -8%
CC(=O)Nc1cccc(NC(=O)c2ccc([N+](=O)[O-])cc2Cl)c1 | -2% | 4%
O=C(OCN1C(=O)c2ccccc2C1=O)C1CCCCC1 | -1% | -26%
COCCN(CCOC)S(=O)(=O)c1ccc(C(=O)Nc2nc(C)c(C(C)=O)s2)cc1 | -9% | 21%
Cc1ccc(CNC(=O)C2CCN(S(=O)(=O)c3cc(-c4noc(C)n4)ccc3C)CC2)cc1 | 1% | 2%
O=C(Nc1nnc(-c2ccccc2SCc2ccccc2F)s1)Nc1ccccc1F | 2% | 3.2µM*
Cc1cc2c(cc1S(=O)(=O)N(CCN(C)C)Cc1ccccc1)OCC(=O)N2 | 4% | -3%
Cc1ccccc1NC(=O)CCC(=O)OCC(=O)c1ccc(-c2ccccc2)cc1 | 3% | 13µM*
CCn1c(C)cc(/C=C2\SC(=O)N(CC(=O)Nc3ccc(C)c(C)c3)C2=O)c1C | 0% | 16µM*
OC[C@@H]1[C@@H](c2ccccc2)C(c2ccc(F)cc2)=NN1c1ccccc1 | -10% | ?
N#Cc1ccc(-c2csc(NC(=O)c3ccc(S(=O)(=O)N4CCc5ccccc5C4)cc3)n2)cc1 | -2% | 6.3µM*
SMILES | Cruzain Triton | Cruzain noTriton
CCCCCS(=O)(=O)CCCCCCCCCCn1c(-c2ccc(O)cc2)c(C)c2cc(O)ccc21 | 10% | ?
COc1ccc(-c2ccc3c(N)c(C(=O)NCc4ccc(C)cc4)sc3n2)cc1 | 13µM* | 16µM*
CCS(=O)(=O)N1Cc2ccccc2CC1C(=O)Nc1nnc(SCc2ccc(C#N)cc2)s1 (stereo not drawn) | -6% | 25µM*
COc1ccc2c(c1)CC(C(=O)Nc1cc(Cl)ccc1C)CO2 (stereo not drawn) | -2% | 3%
COc1ccc(C2C(C#N)=C(N)OC3=C2C(=O)CCC3)cc1Cn1cc([N+](=O)[O-])cn1 (stereo not drawn) | -3% | -7%
Nc1c(-c2nc(-c3ccc4c(c3)OCO4)cs2)c2ccccn2c1C(=O)c1ccccc1 | -3% | 4µM*
COc1ccc2nc(-c3ccc(N)cc3)[nH]c2c1 | 28µM* | 10µM*
Cc1ccc(C)c(N2CCN(C(=O)c3cccn3-c3nnc(N4CCCCC4)s3)CC2)c1 | -3% | -6%
CN(CCC(=O)O)C1=Nc2ccc(Cl)cc2C(c2ccccc2)=[N+]([O-])C1 | 2% | 3%
COc1cccc(C(=O)Nc2nc(-c3ccc(Br)cc3)ns2)c1 | -2% | 25µM*
CCc1cccc(N2C(=O)CSC23C(=O)Nc2ccccc23)c1 (stereo not drawn) | -1% | 6%
Cc1ccccc1NC(=O)C(=O)NCC(c1ccc2c(c1)OCO2)N1CCN(c2ccccc2)CC1 (stereo not drawn) | 0% | -6%
CC(CCc1ccccc1)NC(=O)c1ccccc1 (stereo not drawn) | 1% | 10%
CCC(=O)Nc1nnc(CSCc2ccc(F)cc2)s1 | -1% | 0%
O=C(CO/N=C/c1cccc([N+](=O)[O-])c1)NC1CCCCCC1 | -1% | 4%
CCCCNC(=O)CSc1nc2n[nH]c(C)c2c(=N)n1-c1ccccc1CC | -2% | 6%
